Shown is part of a subset that was picked to be rich in hits.
ST2 inh: inhibitors of human ST2 (IL1RL1) binding to IL-33, primary screen, biochemical, AlphaLISA. 78,000 tested, 2.3% active. AlphaLISA ST2-Fc/biotin-IL-33 interaction, 1 h. AID 1259354, 2018. inhibition, % for hits at 17 µM; in the data active = inhibition above about 30%
Target sequence (Q01638 whole entry, looked up): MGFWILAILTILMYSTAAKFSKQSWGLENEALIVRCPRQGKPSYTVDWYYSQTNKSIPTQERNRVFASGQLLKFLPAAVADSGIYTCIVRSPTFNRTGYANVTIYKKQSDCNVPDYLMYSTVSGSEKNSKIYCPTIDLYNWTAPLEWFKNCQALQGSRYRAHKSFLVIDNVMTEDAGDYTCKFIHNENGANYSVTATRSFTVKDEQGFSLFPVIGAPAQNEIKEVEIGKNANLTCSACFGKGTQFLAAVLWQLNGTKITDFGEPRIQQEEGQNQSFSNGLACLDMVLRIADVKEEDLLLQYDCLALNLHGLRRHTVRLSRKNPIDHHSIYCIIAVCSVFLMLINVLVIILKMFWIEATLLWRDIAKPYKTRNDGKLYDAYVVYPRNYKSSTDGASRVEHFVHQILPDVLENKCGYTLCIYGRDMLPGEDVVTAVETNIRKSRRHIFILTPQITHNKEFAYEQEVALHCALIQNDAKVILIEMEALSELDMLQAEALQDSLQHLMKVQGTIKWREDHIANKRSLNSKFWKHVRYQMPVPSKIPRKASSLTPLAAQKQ
Each line names hits and unclear results; the compound was inactive in the other large screens.

O=C(NCc1ccccc1)Nc1ccc(Cl)cc1	ST2 inh 30%
O=C(COc1ccc(Cl)cc1Cl)Nc1nc2ccccc2s1	none
O=C(NCCc1ccc(Cl)cc1)c1ccc2c(c1)ncn2C1CCCC1	none
CCCOc1ccccc1C1CC(=O)C2=C(C1)Nc1ccccc1NC2c1ccc(OC)cc1 (configuration not stated)	none
Cc1ccc(OCC(=O)Nc2ccc(C)cc2[N+](=O)[O-])c(C)c1	none
O=C(Nc1ccc2oc(-c3ccncc3)nc2c1)c1ccc(-c2ccccc2)o1	ST2 inh 41%
COc1ccc(-c2nc3sccn3c2Nc2ccc3c(c2)OCO3)cc1	ST2 inh 30%
Fc1cccc(-c2nnc3n2N=C(c2cccc(Br)c2)CS3)c1	none
Cc1cc(F)c(F)c(C(=O)n2cncn2)c1	none
Cc1ccnc(Nc2nc(-c3ccc(O)c(O)c3)cs2)c1	ST2 inh 44%
Cc1oc(-c2ccccc2Cl)nc1CSCC(=O)NC(C)(C)C	none
Cc1nnc(-c2cccc(-c3cc(NCc4ccccn4)nc4[nH]ccc34)c2)o1	ST2 inh 35%
CCCSc1nc2ccccc2n1C(C)=O	none
COc1ccc(OC)c(NC(=O)CN(c2cc(C)ccc2OC)S(C)(=O)=O)c1	none
CNc1nc(-c2cc(NC3CCNCC3)nc3[nH]ccc23)nc2c1CCC2	ST2 inh 37%
Brc1ccc(C2=CSC(c3ccccc3)=NN2)cc1	none
COc1ccc(Cl)cc1C(=O)Nc1ccc(Nc2nc(C)cc(Nc3ccccc3)n2)cc1	none
O=C(c1ccc2c(c1)C1C=CCC1C(c1ccc([N+](=O)[O-])cc1)N2)N1CCCCCC1 (configuration not stated)	ST2 inh 40.0%
CCOc1ccc(NC(=O)c2cc(OC)cc(OC)c2)c([N+](=O)[O-])c1	none
Cn1ccnc1-c1ccc(Oc2ccc(CN3CCCC3)cc2)nn1	none
COc1ccc(-c2noc(-c3ccc(C)c(C)c3)n2)cc1	none
Cc1ccc(NC(=O)c2cc3ccccc3o2)c([N+](=O)[O-])c1	none
COc1cc(C)c(/C=C2/N=C(c3ccccc3)OC2=O)cc1C(C)C	none
CCCCC(CC)CNC(=O)c1ccc(Cn2c(=O)[nH]c3ccsc3c2=O)cc1 (configuration not stated)	none
N=C1S/C(=C\c2ccc(-c3ccc([N+](=O)[O-])cc3)o2)C(=O)N1c1nccs1	ST2 inh 34.0%
COc1ccc(CNC(=O)C[C@@H]2C[C@@H](C(C)C)[C@H](CNC(=O)c3ccc(C#N)cc3)C=C2C)cc1	none
COc1ccccc1-c1nc2ccc(Br)cc2c(=O)o1	none
O=C(NCc1ccccc1)NC1(C(F)(F)F)Oc2ccc(Cl)cc2O1 (configuration not stated)	none
COc1ccc2cc(C(=O)NC(C)=O)c(=Nc3ccc(C#N)cc3)oc2c1	ST2 inh 37%
COc1cc(/C=N\OCc2cccc(Br)c2)cc(OC)c1OC	none
COC(=O)c1ccc(-c2noc(CN3CCCCC3c3nccs3)n2)cc1 (configuration not stated)	none
O=c1cc2cc(O)[nH]c(=O)c2c(O)[nH]1	ST2 inh 47%
CC(=O)N1C[C@@H]2OCC(=O)N(Cc3nccn3C)[C@@H]2C1	none
CN(CC1CCCN(CCc2cccc(C(F)(F)F)c2)C1)C(=O)c1ccc(Cl)s1 (configuration not stated)	none
COc1ccc(S(=O)(=O)N2CCN(S(=O)(=O)c3ccc(C)cc3)CC2)cc1	none
CCOC(=O)N1CCN(Cc2ccc3c(c2)CN(C(=O)c2noc4c2CCCC4)CCO3)CC1	none
Cc1c(N=Cc2cc([N+](=O)[O-])c(Cl)cc2Cl)c(=O)n(-c2ccccc2)n1C	none
NS(=O)(=O)c1ccc(CCN=CC2=C(O)c3ccccc3C2=O)cc1	none
COc1cccc2cc(C(=O)NC(C)=O)c(=Nc3ccccc3F)oc12	ST2 inh 33%
CC(C)(c1ccccc1)c1ccc(OCCNCCN)cc1	none
C=CCN1C(=O)c2ccccc2Sc2ccc(C(=O)O)cc21	none
COc1ccc(OC)c(/C=C2\N=C(c3cccs3)OC2=O)c1	none
O=C(Nc1ccc(Br)cc1)C1CCCN(S(=O)(=O)c2cnc[nH]2)C1 (configuration not stated)	none
Cc1cccc(-c2nnc(-c3nc(NCc4ccccc4C)c4ccccc4n3)o2)c1	none
O=C(N[C@H]1CCN2C(=O)c3cc(-c4cccc(C(F)(F)F)c4)ccc3NC(=O)[C@@H]2C1)c1ccncc1	none
CCOc1ccc(Nc2ncnc3c2cnn3-c2ccc(C)cc2C)cc1	none
CC1=C(C(=O)Nc2ccc(Cl)cc2)C(c2cccc([N+](=O)[O-])c2)n2ncnc2N1 (configuration not stated)	none
CSc1nc2c(c(=O)[nH]1)C(c1ccc(OCc3ccccc3)cc1)C1=C(CCCC1=O)N2 (configuration not stated)	none
COc1ccc(S(=O)(=O)N2CCN(c3nc(C)cc(Nc4ccc(C)cc4)n3)CC2)cc1	none
CC(C)CN(CC#Cc1ccccc1)C(=O)C(C)N1CCN(C)CC1 (configuration not stated)	none
CC(C)Cn1cc(C(=O)N2CCCC(C)C2)c2c3ccccc3n(C)c2c1=O (configuration not stated)	none
CCOc1ccc(N2CC(NC(=O)Cc3cccs3)CC2=O)cc1 (configuration not stated)	none
COc1ccc(NC(=O)c2oc3ccccc3c2NC(=O)COc2ccccc2)c(OC)c1	none
CC(C)CC1CC(C)(c2csc(N)n2)OC1=O (configuration not stated)	none
O=C(NCc1nccs1)c1nn(CC2CC2)c2c1CN(C(=O)c1cn3ccccc3n1)CC2	none
COc1ccc(N=c2oc3ccccc3cc2C(=O)Nc2ccc(C)cc2)cc1	none
CC(C)(C)c1ccc(OCC(=O)Nc2ccc(S(=O)(=O)Nc3nccs3)cc2)cc1	none
CCOc1ccc(Nc2nc(-c3ccncc3)cs2)cc1	none
COc1cc(CCCO)cc(-c2cc(CCCO)cc(OC)c2O)c1O	none
CCc1ccc(C(=O)c2c[nH]c3ccc(CC)cc3c2=O)cc1	none
COc1ccc(-c2csc(NC(=O)C3CC=CCC3C(=O)O)n2)cc1 (configuration not stated)	none
O[C@H]1[C@H](NCC2CCCCC2)[C@H]2CO[C@H](O2)[C@@H]1Oc1ccccc1	none
O=C(CN1C(=O)C2CCCCN2C(=O)c2ccccc21)NCc1ccc2c(c1)OCO2 (configuration not stated)	none
Cc1cccc(Nc2nc3nonc3nc2NC(C)C)c1C	none
O=C(CC1(O)C(=O)Nc2ccc(Cl)cc21)c1ccc(F)cc1 (configuration not stated)	none
O=S(=O)(N[C@H]1CO[C@H]2[C@@H]1OC[C@@H]2Nc1nccc(-c2cccs2)n1)c1cccc2cccnc12	none
CCn1c(-c2ccc(OC)c(F)c2)csc1=Nc1ccccc1	ST2 inh 73.0%
O=C(c1nn2cc(Br)cnc2c1Br)N1CCOCC1	none
Cc1cc(C(=O)NCc2ccc(F)cc2)ccc1[N+](=O)[O-]	ST2 inh 52.0%
O=C1Nc2cc(C(=O)N3CCN(c4ccccc4)CC3)ccc2SC1N1CCCC1 (configuration not stated)	none
CCn1c(C)nc2cc(C(=O)O)c(C(=O)O)cc21	none
COc1cccc(/C=c2\sc3nnc(-c4ccc(C)cc4)n3c2=O)c1	none
N#CSCc1ccc([N+](=O)[O-])cc1	none
CCOc1ccc(C2=C/C(=C/c3ccccc3OC)C(=O)O2)cc1	ST2 inh 46.0%

Compound activity (PubChem BioAssay)
